The results in this text go back to PubChem BioAssay (NCI).

Assay [1] is described as follows: NCI Yeast Anticancer Drug Screen. Data for the rad50 strain (AID 155).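 Also: 0% = growth of vehicle-only cultures of the same strain.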 The conditions noted are these: S. cerevisiae rad50 strain growth inhibition, active compounds read high. Summed up: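 Yeast carrying a defined DNA repair defect were exposed to test compounds, and growth was compared with vehicle-treated controls to give percent inhibition.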
Assay [2] can be described thus: NCI Yeast Anticancer Drug Screen. Data for the mec2-1 strain (AID 157). The conditions noted are these: S. cerevisiae mec2-1 strain, active compounds read high. Summed up:
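Growth inhibition is read against vehicle-treated controls after compound exposure of the mec2-1 yeast strain, which is defective in DNA damage repair or cell cycle control.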

Assay [3] can be described thus: NCI Yeast Anticancer Drug Screen. Data for the sgs1 mgt1 strain (AID 161).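 Also: 0% = growth of cultures given vehicle only.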 The conditions noted are these: S. cerevisiae sgs1 mgt1 strain, active compounds read high. The essentials: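 This yeast growth screen uses a strain with defined DNA-repair lesions; compound-treated growth is compared with vehicle-treated growth.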
Assay [4] in a line: NCI Yeast Anticancer Drug Screen. Data for the cln2 rad14 strain (AID 165).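 Also: 0% = growth equal to vehicle treated cultures.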 The conditions noted are these: S. cerevisiae cln2 rad14 strain, active compounds read high. The essentials:
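Growth inhibition, relative to vehicle-treated controls, is the read-out. The test organism is a yeast strain with defined genetic alterations, cln2 rad14.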

Assay [5] in a line: NCI Yeast Anticancer Drug Screen. Data for the bub3 strain (AID 167). The conditions noted are these: S. cerevisiae bub3 mutant strain, active compounds read high. The essentials:
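Compounds were applied to a genetically altered yeast strain carrying a cell-cycle control defect. Growth inhibition was scored against vehicle-treated controls.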

Assay [6] is described as follows: NCI Yeast Anticancer Drug Screen. Data for the mlh1 rad18 strain (AID 175). The conditions noted are these: S. cerevisiae mlh1 rad18 strain growth inhibition, active compounds read high. The essentials:
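Cells of a genetically altered yeast strain, deficient in DNA damage repair, were treated with compound. Their growth was then compared with that of vehicle-treated cultures to give inhibition.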

The mark [7] stands for this setting: at 5.0 µM (retest, dose inferred, filed as 0.5).
Where [8] appears, read: at 50.0 µM (retest, dose inferred, filed as 5.0).

SMILES strings stand for the structures. About 79,000 compounds went through this panel and 15% of them were active in at least one assay; those are over-represented in the sample as a whole. Unmarked numbers belong to inactive results. The source made the active and inactive calls. Rule as the data show it: active = growth inhibition above about 70%; inactive = the rest.

As for `O=C(C[N+]12CN3CN(CN(C3)C1)C2)c1ccc(Cl)cc1Cl`, the growth inhibition was -2% in assay [1] (setting [7]); -4% in assay [1] (setting [8]); 99.3% (active) in assay [1] (at 50.0 µM); 9% in assay [2] (setting [7]); 5% in assay [2] (setting [8]); 99.5% (active) in assay [2] (at 50.0 µM). Besides, the growth inhibition in assay [3] (setting [7]) was -20%; in assay [3] (setting [8]), -4%; in assay [3] (at 50.0 µM), 99.4% (active); in assay [4] (setting [7]), -1%; in assay [4] (setting [8]), -6%; in assay [4] (at 50.0 µM), 99.2% (active). The growth inhibition in assay [5] (setting [7]) was 0%; in assay [5] (setting [8]), -2%; in assay [5] (at 50.0 µM) it was 99.3% (active); in assay [6] (setting [7]), -12%; in assay [6] (setting [8]) it was -26%; in assay [6] (at 50.0 µM), 99.4% (active).

With `Cc1ccc(SC2C(=O)C3(C)CCC2C3(C)C)cc1` (configuration not stated), the growth inhibition is -1% in assay [1] (setting [7]); 32% in assay [1] (setting [8]); 64.2% in assay [1] (at 50.0 µM); -1% in assay [2] (setting [7]); 27% in assay [2] (setting [8]); 28.8% in assay [2] (at 50.0 µM). Moreover, the growth inhibition is -2% in assay [3] (setting [7]); 44% in assay [3] (setting [8]); 72.2% (active) in assay [3] (at 50.0 µM); -1% in assay [4] (setting [7]); 1% in assay [4] (setting [8]); -21.7% in assay [4] (at 50.0 µM). Further, the growth inhibition in assay [5] (setting [7]) is 2%; in assay [5] (setting [8]), 28%; in assay [5] (at 50.0 µM), 37.5%; in assay [6] (setting [7]), 0%; in assay [6] (setting [8]), 52%; in assay [6] (at 50.0 µM) it was 82% (active).

As to `OC1CN(C2CCCCC2)CC1C1(O)CCN(C2CCCCC2)C1` (configuration not stated), the growth inhibition is 0% in assay [1] (setting [7]); 6% in assay [1] (setting [8]); 20.1% in assay [1] (at 50.0 µM); 1% in assay [2] (setting [7]); 5% in assay [2] (setting [8]); -2.75% in assay [2] (at 50.0 µM). Moreover, the growth inhibition was 0% in assay [3] (setting [7]); 11% in assay [3] (setting [8]); 12.8% in assay [3] (at 50.0 µM); 4% in assay [4] (setting [7]); 10% in assay [4] (setting [8]); 65.7% in assay [4] (at 50.0 µM). For the same molecule, the growth inhibition in assay [5] (setting [7]) is 1%; in assay [5] (setting [8]), 15%; in assay [5] (at 50.0 µM), -5.85%; in assay [6] (setting [7]), 3%; in assay [6] (setting [8]), 10%; in assay [6] (at 50.0 µM), 20.2%.

In the case of `OCCCCCCCCCl`, the growth inhibition in assay [1] (setting [7]) is 0%; in assay [1] (setting [8]), 10%; in assay [1] (at 50.0 µM), 35.5%; in assay [2] (setting [7]), -6%; in assay [2] (setting [8]), 6%; in assay [2] (at 50.0 µM), 21.6%. Moreover, the growth inhibition in assay [3] (setting [7]) is 1%; in assay [3] (setting [8]), 9%; in assay [3] (at 50.0 µM) it was 45.1%; in assay [4] (setting [7]), 8%; in assay [4] (setting [8]), 5%; in assay [4] (at 50.0 µM), 35.9%. The growth inhibition in assay [5] (setting [7]) was -3%; in assay [5] (setting [8]), 0%; in assay [5] (at 50.0 µM), -24.9%; in assay [6] (setting [7]) it was -1%; in assay [6] (setting [8]), 9%; in assay [6] (at 50.0 µM) it was 14.1%.
